Results published in PubChem BioAssay AID1159580 (chemical genetic matrix, 2015).
The whole screen tested about 5,500 compounds, of which about 2,000 (36%) were called active. Not shown: some 18% with an inconclusive outcome. No stated cut-off is given here; in the data, active means normalized growth mostly below about 0.91 (no sharp cut-off); inconclusive means no clear call, values can overlap the other calls; inactive means mostly above about 0.92. The list shows a part of the results.

Assay: chemical genetic growth profiling, strain panel (AID 1159580);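 further: tested at 20 µM; growth read once vehicle control cultures reached saturation at 30 °C; 1 = growth at the plate median or of vehicle wells; lower values mean less growth of the strain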
Details: S. cerevisiae deletion strains, growth OD

Measured: normalized growth

CC(=O)Oc1ccccc1C(=O)O
inactive: locus YAL021C, strain ccr4, active compounds read low 0.993 | locus YAL026C, strain drs2, active compounds read low 1 | locus YAL030W, strain snc1, active compounds read low 1 | locus YAL040C, strain CLN3, active compounds read low 0.996 | locus YBL061C, strain skt5, active compounds read low 0.989 | locus YBR009C, strain hhf1, active compounds read low 1.03 | locus YBR023C, strain chs3, active compounds read low 1 | locus YBR171W, strain sec66, active compounds read low 0.985 | locus YBR231C, strain swc5, active compounds read low 1.01 | locus YBR279W, strain paf1, active compounds read low 0.992 | locus YCL011C, strain gbp2, active compounds read low 1 | locus YCL016C, strain dcc1, active compounds read low 0.983 | locus YCL061C, strain MRC1 (second series), active compounds read low 1 | locus YCL069W, strain vba3, active compounds read low 1 | locus YCR088W, strain abp1, active compounds read low 0.989 | locus YDL005C, strain med2, active compounds read low 0.985 | locus YDL040C, strain nat1, active compounds read low 0.996 | locus YDR001C, strain nth1, active compounds read low 0.995 | locus YDR069C, strain doa4, active compounds read low 1.01 | locus YDR137W, strain rgp1, active compounds read low 1 | locus YDR150W, strain NUM1, active compounds read low 0.992 | locus YDR159W, strain sac3, active compounds read low 0.938 | locus YDR195W, strain ref2 1 | locus YDR297W, strain sur2, active compounds read low 1.01 | locus YDR334W, strain swr1, active compounds read low 0.991 | locus YDR335W, strain msn5, active compounds read low 1.03 | locus YDR392W, strain spt3, active compounds read low 0.906 | locus YEL003W, strain gim4, active compounds read low 1.01 | locus YEL037C, strain rad23, active compounds read low 0.998 | locus YEL061C, strain CIN8 (second series), active compounds read low 0.996 | locus YER002W, strain NOP16, active compounds read low 0.988 | locus YER015W, strain faa2, active compounds read low 1.01 | locus YER016W, strain bim1, active compounds read low 0.977 | locus YER111C, strain swi4, active compounds read low 0.985 | locus YER155C, strain BEM2 (second series), active compounds read low 0.996 | locus YFR010W, strain ubp6, active compounds read low 1.09 | locus YGL167C, strain pmr1, active compounds read low 1 | locus YGL173C, strain kem1, active compounds read low 1 | locus YGL227W, strain vid30, active compounds read low 0.989 | locus YGL240W, strain doc1, active compounds read low 1 | locus YGL253W, strain hxk2, active compounds read low 1.03 | locus YHR013C, strain ard1, active compounds read low 0.969 | locus YHR027C, strain rpn1, active compounds read low 1.02 | locus YHR030C, strain SLT2, active compounds read low 1.03 | locus YHR079C, strain IRE1, active compounds read low 1.04 | locus YHR142W, strain chs7, active compounds read low 1.01 | locus YJL092W, strain hpr5, active compounds read low 1 | locus YJL095W, strain BCK1 (second series), active compounds read low 0.989 | locus YJL095W, strain BCK1, active compounds read low 1.05 | locus YJL115W, strain asf1, active compounds read low 0.988 | locus YJL129C, strain trk1, active compounds read low 0.995 | locus YJL154C, strain vps35, active compounds read low 0.989 | locus YJL164C, strain tpk1, active compounds read low 0.999 | locus YJL166W, strain qcr8, active compounds read low 1.01 | locus YJL187C, strain SWE1, active compounds read low 0.987 | locus YJR066W, strain TOR1, active compounds read low 0.978 | locus YKL160W, strain elf1, active compounds read low 0.971 | locus YKR026C, strain gcn3, active compounds read low 0.994 | locus YKR091W, strain srl3, active compounds read low 1 | locus YLL001W, strain dnm1, active compounds read low 0.974 | locus YLL026W, active compounds read low 0.992 | locus YLL041C, strain sdh2, active compounds read low 0.983 | locus YLR027C, strain aat2, active compounds read low 1.01 | locus YLR113W, strain HOG1, active compounds read low 1.01 | locus YLR221C, strain rsa3, active compounds read low 0.996 | locus YLR258W, strain gsy2, active compounds read low 0.997 | locus YLR262C, strain YPT6 (second series), active compounds read low 0.984 | locus YLR320W, strain mms22, active compounds read low 0.975 | locus YLR342W, strain FKS1, active compounds read low 0.997 | locus YLR357W, strain rsc2, active compounds read low 0.964 | locus YLR370C, strain arc18, active compounds read low 1 | locus YLR384C, strain iki3, active compounds read low 0.971 | locus YML120C, strain ndi1, active compounds read low 1.02 | locus YMR058W, strain fet3, active compounds read low 1 | locus YMR125W, strain sto1, active compounds read low 0.997 | locus YMR129W, active compounds read low 0.985 | locus YMR205C, strain PFK2, active compounds read low 1.02 | locus YMR231W, strain pep5, active compounds read low 0.994 | locus YNL071W, strain lat1, active compounds read low 0.998 | locus YNL153C, strain GIM3, active compounds read low 0.994 | locus YNL175C, strain NOP13, active compounds read low 0.989 | locus YNL183C, strain NPR1, active compounds read low 0.997 | locus YNL197C, strain WHI3, active compounds read low 0.995 | locus YNL209W, strain ssb2, active compounds read low 1.02 | locus YNL224C, strain SQS1, active compounds read low 0.988 | locus YNL248C, strain rpa49, active compounds read low 0.956 | locus YNL322C, strain KRE1 (second series), active compounds read low 0.966 | locus YNR049C, strain mso1, active compounds read low 1 | locus YOR001W, strain rrp6, active compounds read low 1.02 | locus YOR070C, strain gyp1, active compounds read low 0.998 | locus YOR080W, strain dia2, active compounds read low 1 | locus YOR083W, strain WHI5 (second series), active compounds read low 1.01 | locus YOR083W, strain WHI5, active compounds read low 0.929 | locus YOR106W, strain vam3, active compounds read low 0.994 | locus YOR231W, strain MKK1, active compounds read low 1.06 | locus YOR265W, strain rbl2, active compounds read low 1.02 | locus YOR270C, strain vph1, active compounds read low 1.04 | locus YOR290C, strain snf2, active compounds read low 0.989 | locus YPL051W, strain arl3, active compounds read low 1 | locus YPL055C, strain LGE1, active compounds read low 0.969 | locus YPL078C, strain atp4, active compounds read low 0.984 | locus YPL106C, strain sse1, active compounds read low 0.976 | locus YPL240C, strain hsp82, active compounds read low 1 | locus YPL241C, strain CIN2, active compounds read low 0.999 | locus YPL256C, strain CLN2, active compounds read low 1.03
